Data published in PubChem BioAssay (EPA / NIEHS).
Inconclusive results are not listed. Active and inactive are the calls of the source. The calls were made as follows: active = hit-call score of the fitted dose curve at least 0.9, where 1 is the maximum; inconclusive = response in the unintended direction; inactive = score below 0.9.

Tests used:
[1] = biological target: Estrogen receptor (Homo sapiens) + Estrogen receptor beta (Homo sapiens) (UniProt P03372+Q92731); assay: OT_ER_ERaERb_1440: Odyssey Thera (OT) 24-hour HEK293T Protein-Complementation Assay for Estrogen Receptor-alpha/-beta Homodimer (AID 2283356);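 also: heteromer of ER alpha and ER beta binding domains; hits raise reporter fluorescence and both agonists and antagonists give an increase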
Procedure, shortened: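 Stable HEK293T PCA line, ERα LBD 310-547 + ERβ LBD 263-489 fused to reporter fragments; 24 h treatment; fluorescence read by laser scanning cytometry; positive fitting direction relative to DMSO.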

[2] = biological target: Estrogen receptor beta (Homo sapiens) (UniProt Q92731); assay: OT_ER_ERbERb_0480: Odyssey Thera (OT) 8-hour HEK293T Protein-Complementation Assay for Estrogen Receptor-beta/-beta Homodimer (AID 2283357);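 also: active means signal gain over DMSO baseline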
Procedure, shortened: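 Fluorescence gain from complemented reporter fragments on ER-beta LBD homodimer in HEK293T was quantified against DMSO controls after 8 h treatment, fixation in 4% formaldehyde and Draq5 staining.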

[3] = biological target: Estrogen receptor beta (Homo sapiens) (UniProt Q92731); assay: OT_ER_ERbERb_1440: Odyssey Thera (OT) 24-hour HEK293T Protein-Complementation Assay for Estrogen Receptor-beta/-beta Homodimer (AID 2283380);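 also: fluorescence gain from ER beta LBD homodimer complementation read by laser scanning cytometry; scored as signal increase over DMSO baseline for both agonists and antagonists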
Procedure, shortened: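 HEK293T cells stably expressing human ER-beta LBD (aa 310-547) PCA homodimer pair, dosed 24 h; formaldehyde-fixed, Draq5-stained. Readout: increase in nuclear (agonist) or nuclear plus cytoplasmic (antagonist) fluorescence intensity versus DMSO, gain-of-signal fitting.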

[4] = biological target: Retinoic acid receptor alpha (Homo sapiens) (UniProt P10276); assay: NVS_NR_hRAR_Antagonist: NovaScreen (NVS) Nuclear Receptor Binding Assay for human Retinoic Acid Alpha Receptor Antagonism (RAR) (AID 2283358)
Procedure, shortened: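 Chemicals were first tested in duplicate at 25 uM, then actives in concentration series, in a cell-free TR-FRET antagonist binding format. Measurements were taken 2 hours after dosing and loss of signal was evaluated against DMSO controls.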

[5] = biological target: human Peroxisome Proliferator-activated Receptor alpha (PPARa), PPARA (gene 5465) (UniProt Q07869); assay: NVS_NR_hPPARa: NovaScreen (NVS) Nuclear Receptor Binding Assay for human Peroxisome Proliferator-activated Receptor alpha (PPARa) (AID 2283359);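 also: activity means loss of TR-FRET signal versus DMSO baseline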
Procedure, shortened: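 One-hour incubation, cell-free extracted protein, TR-FRET binding readout; signal loss vs DMSO scored. Screen: 25 uM duplicates, confirmatory dose series for actives.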

[6] = biological target: Glucocorticoid receptor (Homo sapiens) (UniProt P04150); assay: NVS_NR_hGR: NovaScreen (NVS) Nuclear Receptor Binding Assay for human Glucocorticoid Receptor (GR) (AID 2283363);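 as to AC50: activity is loss of specific radioligand binding signal relative to DMSO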
Procedure, shortened: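 Single-readout cell-free binding: radioligand plus extracted receptor, 16-hour dosing, filter radiodetection; 25 uM duplicate primary, concentration series secondary.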

[7] = biological target: Nuclear receptor subfamily 1 group I member 2 (Homo sapiens) (UniProt O75469); assay: NVS_NR_hPXR: NovaScreen (NVS) Nuclear Receptor Binding Assay for human Pregnane X Receptor (PXR) (AID 2283365);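 also: a drop in FRET signal versus DMSO baseline means the compound binds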
Procedure, shortened: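 Human PXR protein, cell-free; compound added, incubated 2 h, TR-FRET read. Signal decrease vs DMSO = binding. Screened 25 uM duplicate, actives re-run as dilution series.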

[8] = biological target: Peroxisome proliferator-activated receptor gamma (Homo sapiens) (UniProt P37231); assay: NVS_NR_hPPARg: NovaScreen (NVS) Nuclear Receptor Binding Assay for human Peroxisome Proliferator-activated Receptor gamma (PPARg) (AID 2283370)
Procedure, shortened: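 Chemicals were tested first in duplicate at 25 uM, then in concentration series if active. Binding to cell-free PPARg protein was measured by fluorescence polarization after 2 h, with loss of signal scored against DMSO.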

[9] = biological target: mouse Estrogen Receptor alpha (Era), Esr1 (gene 13982) (UniProt P19785); assay: NVS_NR_mERa: NovaScreen (NVS) Nuclear Receptor Binding Assay for mouse Estrogen Receptor alpha (Era) (AID 2283378);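 also: hit means loss of bound radioligand signal relative to DMSO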
Procedure, shortened: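 Extracted mouse Era incubated with tritiated or iodinated radioligand plus test chemical, 18 h. Bound fraction separated on filters, counted by scintillation. DMSO = negative control/baseline; duplicate single-point at 25 uM, then concentration-response follow-up.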

[10] = biological target: Androgen Receptor/SRC-1 Co-activator, AR (gene 367) (UniProt P10275); assay: OT_AR_ARSRC1_0480: Odyssey Thera (OT) 8-hour HEK293T Protein-Complementation Assay for Androgen Receptor/SRC-1 Co-activator (AID 2283354);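 also: hits raise the complementation signal above DMSO so AC50 marks enhancers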
Procedure, shortened: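 After 8 h dosing, stably expressing HEK293T cells with split-Venus AR/SRC-1 fusions were imaged (488, 635nm). The 488nm N/C ratio per image gave the endpoint, analysed in the positive direction against DMSO.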

[11] = biological target: rat Serotonin Transporter (SERT), Slc6a4 (gene 25553) (UniProt P31652); assay: NVS_TR_rSERT: NovaScreen (NVS) Transporter Assay for rat Serotonin Transporter (SERT) (AID 2283375)
Procedure, shortened: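 Filtration-based radiodetection quantified loss of specific radioligand binding in rat forebrain membranes after 1 hour of chemical exposure, relative to DMSO. Chemicals were first tested in duplicate at 25 uM.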

[12] = system: guinea pig Dopamine Transporter (DAT), gene 100714898; assay: NVS_TR_gDAT: NovaScreen (NVS) Transporter Assay for guinea pig Dopamine Transporter (DAT) (AID 2283369);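 also: active compounds lower bound radioligand signal relative to DMSO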
Procedure, shortened: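 Scintillation counts of filter-retained radioligand report binding to guinea pig striatal membranes after 2 h. Activity scored as signal loss relative to DMSO, first at 25 uM in duplicate, then in concentration series to 50 uM.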

[13] = biological target: human Dopamine Transporter (DAT), SLC6A3 (gene 6531) (UniProt Q01959); assay: NVS_TR_hDAT: NovaScreen (NVS) Transporter Assay for human Dopamine Transporter (DAT) (AID 2283374);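 also: activity means loss of bound radioligand signal relative to DMSO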
Procedure, shortened: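 Extracted human SLC6A3 protein incubated 1 h with radioligand and test chemical; bound fraction separated on filters and counted. Single 25 uM duplicate screen preceded concentration-response follow-up; positive and negative controls on every plate.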

[14] = biological target: human Norepinephrine Transporter (NET), SLC6A2 (gene 6530) (UniProt P23975); assay: NVS_TR_hNET: NovaScreen (NVS) Transporter Assay for human Norepinephrine Transporter (NET) (AID 2283377);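 also: cell-free membrane protein extracted from CHO cells expressing human NET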;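 as to AC50: displacement of radioligand from human NET seen as loss of scintillation signal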
Procedure, shortened: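 In this cell-free binding screen, chemicals at 25 uM (duplicate) compete with a radioligand for CHO-derived human NET over 1 hour, with filter-based radiodetection.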

[15] = biological target: human Thyroid Receptor Alpha (TRa), THRA (gene 7067) (UniProt P10827); assay: NVS_NR_hTRa_Antagonist: NovaScreen (NVS) Nuclear Receptor Binding Assay for human Thyroid Receptor Alpha Antagonism (TRa) (AID 2283362);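 also: activity is loss of signal relative to DMSO baseline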
Procedure, shortened: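 Extracted protein, cell-free; 1 h incubation after dosing; AlphaLISA chemiluminescence binding readout. DMSO = baseline/neg ctrl; signal loss = activity. Primary: duplicate, 25 uM; secondary: conc. series on actives.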

[16] = biological target: Agonist Androgen Response Element (ARE), AR (gene 367) (UniProt P10275); assay: OT_AR_ARELUC_AG_1440: Odyssey Thera (OT) 24-hour CHO-K1 Luciferase Assay for Agonist Androgen Response Element (ARE) (AID 2283379)
Procedure, shortened: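 Luminescence increase above DMSO, read after a 24 h compound treatment of CHO-K1 cells expressing an androgen response element luciferase reporter, gives the single primary endpoint; concentration-response fitting used the positive direction.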

PGR (gene 5241) = PGR (gene 5241) (UniProt P06401); assay: NVS_NR_hPR: NovaScreen (NVS) Nuclear Receptor Binding Assay for human Progestron Receptor (PR) (AID 2283360);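 also: active means loss of bound radioligand signal versus DMSO baseline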
Procedure, shortened: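 Competitive displacement of a labelled radioligand from T47D-derived receptor protein is measured in a cell-free format. Initial testing uses 25 uM in duplicate, with positive and negative controls on every plate.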

Chain of Estrogen receptor beta (Homo sapiens) (Q92731 whole entry, looked up, the tested form may be a part): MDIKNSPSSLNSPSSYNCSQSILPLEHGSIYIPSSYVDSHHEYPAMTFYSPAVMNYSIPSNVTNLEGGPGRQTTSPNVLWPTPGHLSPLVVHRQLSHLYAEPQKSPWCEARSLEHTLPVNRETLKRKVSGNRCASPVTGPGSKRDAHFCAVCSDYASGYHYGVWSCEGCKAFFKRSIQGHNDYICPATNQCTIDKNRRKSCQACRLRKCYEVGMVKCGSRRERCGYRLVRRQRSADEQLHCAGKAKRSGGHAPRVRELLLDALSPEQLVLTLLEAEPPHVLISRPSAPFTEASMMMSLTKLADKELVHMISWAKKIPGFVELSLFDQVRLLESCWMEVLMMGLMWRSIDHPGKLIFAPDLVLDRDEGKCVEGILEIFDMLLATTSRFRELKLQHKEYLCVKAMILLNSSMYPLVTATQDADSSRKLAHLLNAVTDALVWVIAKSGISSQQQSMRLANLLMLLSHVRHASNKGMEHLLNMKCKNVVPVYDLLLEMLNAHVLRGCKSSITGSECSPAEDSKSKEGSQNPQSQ
Chain of mouse Estrogen Receptor alpha (Era), Esr1 (gene 13982) (P19785 whole entry, looked up): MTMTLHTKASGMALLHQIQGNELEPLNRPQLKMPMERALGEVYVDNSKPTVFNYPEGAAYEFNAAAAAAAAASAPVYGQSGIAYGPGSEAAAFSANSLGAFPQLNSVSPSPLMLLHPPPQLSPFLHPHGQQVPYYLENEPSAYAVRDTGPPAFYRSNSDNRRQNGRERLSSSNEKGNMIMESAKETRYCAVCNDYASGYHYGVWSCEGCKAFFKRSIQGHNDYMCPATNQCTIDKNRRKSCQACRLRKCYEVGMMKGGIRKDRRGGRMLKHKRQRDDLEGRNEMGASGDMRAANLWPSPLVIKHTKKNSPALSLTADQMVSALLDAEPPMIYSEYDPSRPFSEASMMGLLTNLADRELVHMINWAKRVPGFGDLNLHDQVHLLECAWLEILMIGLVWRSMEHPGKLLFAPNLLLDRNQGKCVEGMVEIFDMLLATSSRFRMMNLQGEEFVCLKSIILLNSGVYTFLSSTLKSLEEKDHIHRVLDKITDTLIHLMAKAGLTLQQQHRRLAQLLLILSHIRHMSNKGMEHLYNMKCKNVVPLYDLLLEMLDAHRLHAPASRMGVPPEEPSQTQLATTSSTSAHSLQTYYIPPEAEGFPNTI
Chain of human Dopamine Transporter (DAT), SLC6A3 (gene 6531) (Q01959 whole entry, looked up): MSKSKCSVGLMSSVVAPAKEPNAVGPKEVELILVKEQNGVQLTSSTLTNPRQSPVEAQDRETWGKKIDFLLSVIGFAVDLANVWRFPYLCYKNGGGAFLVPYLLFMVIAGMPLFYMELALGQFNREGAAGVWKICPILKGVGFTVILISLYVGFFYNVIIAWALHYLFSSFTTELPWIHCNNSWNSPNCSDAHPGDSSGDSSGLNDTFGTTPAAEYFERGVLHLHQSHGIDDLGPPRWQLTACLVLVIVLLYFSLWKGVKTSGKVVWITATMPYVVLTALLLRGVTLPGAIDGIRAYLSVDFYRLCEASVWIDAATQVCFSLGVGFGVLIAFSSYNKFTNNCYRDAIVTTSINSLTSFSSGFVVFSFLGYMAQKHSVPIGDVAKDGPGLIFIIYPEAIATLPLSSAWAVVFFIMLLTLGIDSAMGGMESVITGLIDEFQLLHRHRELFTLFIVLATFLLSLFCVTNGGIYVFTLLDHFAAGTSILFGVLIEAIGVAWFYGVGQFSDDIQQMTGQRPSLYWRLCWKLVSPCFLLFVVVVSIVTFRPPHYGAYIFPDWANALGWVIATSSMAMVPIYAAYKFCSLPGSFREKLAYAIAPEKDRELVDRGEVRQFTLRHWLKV
Chain of Nuclear receptor subfamily 1 group I member 2 (Homo sapiens) (O75469 whole entry, looked up): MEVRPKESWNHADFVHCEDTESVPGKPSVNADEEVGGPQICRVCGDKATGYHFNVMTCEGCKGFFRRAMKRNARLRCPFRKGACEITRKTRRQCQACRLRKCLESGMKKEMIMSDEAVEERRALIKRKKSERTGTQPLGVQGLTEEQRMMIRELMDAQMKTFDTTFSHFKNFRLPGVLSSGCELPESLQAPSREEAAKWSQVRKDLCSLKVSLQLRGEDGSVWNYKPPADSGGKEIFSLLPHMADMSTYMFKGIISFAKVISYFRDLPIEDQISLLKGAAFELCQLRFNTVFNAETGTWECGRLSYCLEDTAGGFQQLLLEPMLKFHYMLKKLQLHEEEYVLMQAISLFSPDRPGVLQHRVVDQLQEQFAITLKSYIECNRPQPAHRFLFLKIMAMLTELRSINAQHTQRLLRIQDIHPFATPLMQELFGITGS
Chain of human Norepinephrine Transporter (NET), SLC6A2 (gene 6530) (P23975 whole entry, looked up): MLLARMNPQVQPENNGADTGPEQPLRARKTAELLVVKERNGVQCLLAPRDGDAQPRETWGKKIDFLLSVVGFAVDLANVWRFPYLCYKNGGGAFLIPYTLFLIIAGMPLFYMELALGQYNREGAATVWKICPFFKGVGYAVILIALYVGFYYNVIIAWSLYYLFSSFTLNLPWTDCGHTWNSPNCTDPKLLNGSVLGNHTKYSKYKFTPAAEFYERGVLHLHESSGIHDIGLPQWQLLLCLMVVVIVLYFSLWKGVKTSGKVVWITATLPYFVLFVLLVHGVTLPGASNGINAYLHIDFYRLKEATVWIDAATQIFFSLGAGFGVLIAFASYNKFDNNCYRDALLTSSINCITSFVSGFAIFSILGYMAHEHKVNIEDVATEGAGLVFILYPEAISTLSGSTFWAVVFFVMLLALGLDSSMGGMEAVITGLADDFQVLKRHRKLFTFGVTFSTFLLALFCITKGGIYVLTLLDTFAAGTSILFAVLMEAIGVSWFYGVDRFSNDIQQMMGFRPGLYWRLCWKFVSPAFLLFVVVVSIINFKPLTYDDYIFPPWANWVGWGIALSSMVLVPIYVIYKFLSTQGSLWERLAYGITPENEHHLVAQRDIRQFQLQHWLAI
Chain of Androgen Receptor/SRC-1 Co-activator, AR (gene 367) (P10275 whole entry, looked up, the tested form may be a part): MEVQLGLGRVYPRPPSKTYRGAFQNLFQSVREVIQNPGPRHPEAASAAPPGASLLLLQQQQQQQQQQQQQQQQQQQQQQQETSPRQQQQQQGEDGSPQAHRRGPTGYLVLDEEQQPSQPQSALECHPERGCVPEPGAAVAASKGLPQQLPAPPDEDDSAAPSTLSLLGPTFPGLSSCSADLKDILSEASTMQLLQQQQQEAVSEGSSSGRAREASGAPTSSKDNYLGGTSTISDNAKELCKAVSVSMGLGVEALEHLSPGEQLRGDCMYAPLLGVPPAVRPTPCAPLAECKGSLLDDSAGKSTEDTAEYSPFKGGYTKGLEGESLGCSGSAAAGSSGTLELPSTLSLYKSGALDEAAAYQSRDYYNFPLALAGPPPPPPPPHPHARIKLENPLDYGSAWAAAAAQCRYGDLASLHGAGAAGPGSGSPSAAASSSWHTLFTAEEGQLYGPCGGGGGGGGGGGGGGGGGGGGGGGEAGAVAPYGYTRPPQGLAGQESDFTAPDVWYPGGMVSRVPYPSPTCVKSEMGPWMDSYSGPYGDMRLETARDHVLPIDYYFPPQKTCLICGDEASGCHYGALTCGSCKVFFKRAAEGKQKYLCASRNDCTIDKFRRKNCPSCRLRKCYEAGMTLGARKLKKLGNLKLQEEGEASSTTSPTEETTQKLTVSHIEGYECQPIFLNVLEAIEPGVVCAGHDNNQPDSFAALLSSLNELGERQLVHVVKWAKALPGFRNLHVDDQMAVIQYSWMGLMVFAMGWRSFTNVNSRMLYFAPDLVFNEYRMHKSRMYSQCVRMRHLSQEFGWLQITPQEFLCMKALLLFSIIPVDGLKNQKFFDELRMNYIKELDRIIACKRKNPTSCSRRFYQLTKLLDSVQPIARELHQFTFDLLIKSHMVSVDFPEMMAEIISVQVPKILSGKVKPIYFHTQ
Chain of Glucocorticoid receptor (Homo sapiens) (P04150 whole entry, looked up): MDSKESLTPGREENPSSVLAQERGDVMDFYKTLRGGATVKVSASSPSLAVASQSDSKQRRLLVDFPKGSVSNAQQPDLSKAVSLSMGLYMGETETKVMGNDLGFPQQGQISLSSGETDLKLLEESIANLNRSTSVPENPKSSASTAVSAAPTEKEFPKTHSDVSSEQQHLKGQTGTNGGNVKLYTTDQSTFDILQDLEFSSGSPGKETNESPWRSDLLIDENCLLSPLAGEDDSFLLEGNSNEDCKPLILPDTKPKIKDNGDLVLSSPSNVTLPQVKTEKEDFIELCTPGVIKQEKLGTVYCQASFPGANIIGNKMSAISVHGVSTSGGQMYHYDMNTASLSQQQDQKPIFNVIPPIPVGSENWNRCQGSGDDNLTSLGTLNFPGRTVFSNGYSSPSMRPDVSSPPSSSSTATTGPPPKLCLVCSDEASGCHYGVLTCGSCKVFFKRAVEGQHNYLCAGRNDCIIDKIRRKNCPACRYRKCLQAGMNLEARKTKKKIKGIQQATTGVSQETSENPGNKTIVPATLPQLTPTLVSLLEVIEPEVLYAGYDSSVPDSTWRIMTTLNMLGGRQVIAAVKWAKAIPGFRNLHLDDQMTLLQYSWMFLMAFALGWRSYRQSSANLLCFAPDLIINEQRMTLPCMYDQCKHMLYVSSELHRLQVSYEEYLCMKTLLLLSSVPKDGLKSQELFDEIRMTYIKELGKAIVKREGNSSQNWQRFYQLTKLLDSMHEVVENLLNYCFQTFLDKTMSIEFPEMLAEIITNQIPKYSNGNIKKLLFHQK
Chain of Peroxisome proliferator-activated receptor gamma (Homo sapiens) (P37231 whole entry, looked up): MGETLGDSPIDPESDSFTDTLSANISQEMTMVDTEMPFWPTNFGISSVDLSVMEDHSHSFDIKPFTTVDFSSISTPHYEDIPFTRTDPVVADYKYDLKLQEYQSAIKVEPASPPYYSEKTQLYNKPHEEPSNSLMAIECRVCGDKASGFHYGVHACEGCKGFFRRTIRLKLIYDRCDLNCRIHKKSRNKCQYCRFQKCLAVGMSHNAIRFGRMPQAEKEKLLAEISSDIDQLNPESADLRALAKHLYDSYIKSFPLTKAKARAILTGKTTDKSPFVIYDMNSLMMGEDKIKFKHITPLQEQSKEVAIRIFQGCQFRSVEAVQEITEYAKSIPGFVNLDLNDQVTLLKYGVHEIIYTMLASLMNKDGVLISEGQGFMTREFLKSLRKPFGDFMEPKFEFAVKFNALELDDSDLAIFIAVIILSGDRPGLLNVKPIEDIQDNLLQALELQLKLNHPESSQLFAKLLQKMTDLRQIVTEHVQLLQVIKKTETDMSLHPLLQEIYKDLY

**Q.** `C1COCCN1` was tested. Which outcome [1] did it give?
**A.** inactive

**Q.** What about the outcome [2] of the same compound?
**A.** inactive

**Q.** And the outcome [3]?
**A.** inactive

**Q.** Which AC50 [1] does the source give for `CC(Cc1ccc(O)c(O)c1)C(C)Cc1ccc(O)c(O)c1` (configuration not stated) here?
**A.** 11.9 µM (active)

**Q.** And the AC50 [2]?
**A.** 11.9 µM (active)

**Q.** What about the AC50 [4] of the same compound?
**A.** 11.7 µM (active)

**Q.** What about the AC50 [5] of the same compound?
**A.** 4.6 µM (active)

**Q.** What about the AC50 [6] of the same compound?
**A.** 1.79 µM (active)

**Q.** And the AC50 [7]?
**A.** 5.16 µM (active)

**Q.** And the AC50 [8]?
**A.** 4.91 µM (active)

**Q.** What about the AC50 [9] of the same compound?
**A.** 1.82 µM (active)

**Q.** And the AC50 [3]?
**A.** 11.9 µM (active)

**Q.** What does the source list for `CCCCCCOC(=O)c1ccccc1O`?
**A.** outcome [10]: inactive; outcome [1]: inactive; outcome [2]: inactive; outcome [7]: inactive; outcome [3]: inactive

**Q.** `COC(=O)C1CCC(C(=O)OC)CC1` (configuration not stated) was tested. Which outcome [1] did it give?
**A.** inactive

**Q.** What about the outcome [2] of the same compound?
**A.** inactive

**Q.** What about the outcome [7] of the same compound?
**A.** inactive

**Q.** What about the outcome [3] of the same compound?
**A.** inactive

**Q.** Which outcome [11] does the source give for `Cc1cccc(N(C)C)c1` here?
**A.** inactive

**Q.** Which AC50 [12] does the source give for `CCN(CC)c1ccc2c(C)cc(=O)oc2c1` here?
**A.** 13.6 µM (active)

**Q.** What about the AC50 [13] of the same compound?
**A.** 20.2 µM (active)

**Q.** What about the AC50 [14] of the same compound?
**A.** 25 µM (active)

**Q.** Which AC50 [14] does the source give for `O[Si](c1ccccc1)(c1ccccc1)c1ccccc1` here?
**A.** 25 µM (active)

**Q.** For `c1ccc(B(c2ccccc2)c2ccccc2)cc1`, which outcome [9] is on record?
**A.** inactive

**Q.** Which outcome [1] does the source give for `CCCCCCOC(=O)c1ccccc1` here?
**A.** inactive

**Q.** What about the outcome [2] of the same compound?
**A.** inactive

**Q.** And the outcome [3]?
**A.** inactive

**Q.** With `CCCCOc1ccc(N)cc1` as the compound, how does the AC50 [1] read?
**A.** 68.7 µM (active)

**Q.** And the outcome [2]?
**A.** inactive

**Q.** What about the AC50 [3] of the same compound?
**A.** 25.2 µM (active)

**Q.** Which AC50 [12] does the source give for `Oc1ccc(Nc2ccccc2)cc1` here?
**A.** 12.1 µM (active)

**Q.** And the AC50 [13]?
**A.** 6.97 µM (active)

**Q.** What about the AC50 [14] of the same compound?
**A.** 11.9 µM (active)

**Q.** What about the outcome [9] of the same compound?
**A.** inactive

**Q.** For `Cc1cc(C)cc(O)c1`, which outcome [1] is on record?
**A.** inactive

**Q.** And the outcome [2]?
**A.** inactive

**Q.** And the outcome [6]?
**A.** inactive

**Q.** And the outcome [3]?
**A.** inactive

**Q.** What does the source list for `CCCCCCC(C)OC(=O)CCCCC(=O)OC(C)CCCCCC` (configuration not stated)?
**A.** outcome [10]: inactive; outcome [1]: inactive; outcome [2]: inactive; outcome [15]: inactive; outcome [16]: inactive; outcome [3]: inactive

**Q.** For `Nc1ccc(Oc2cccc(Oc3ccc(N)cc3)c2)cc1`, which outcome (PGR (gene 5241)) is on record?
**A.** inactive

**Q.** What about the AC50 [12] of the same compound?
**A.** 3.46 µM (active)

**Q.** What about the AC50 [13] of the same compound?
**A.** 1.02 µM (active)

**Q.** And the outcome [14]?
**A.** inactive

**Q.** With `CC(C)c1ccccc1N` as the compound, how does the outcome [14] read?
**A.** inactive

**Q.** `CCCCC(CC)COP(=O)(O)OCC(CC)CCCC` (configuration not stated) was tested. Which outcome [5] did it give?
**A.** inactive

**Q.** What about the AC50 [6] of the same compound?
**A.** 8.04 µM (active)

**Q.** What about the outcome [7] of the same compound?
**A.** inactive

**Q.** What about the outcome [8] of the same compound?
**A.** inactive

**Q.** What about the outcome [9] of the same compound?
**A.** inactive

**Q.** With `[Co]` as the compound, how does the outcome [10] read?
**A.** inactive

**Q.** What about the outcome [1] of the same compound?
**A.** inactive

**Q.** And the outcome [2]?
**A.** inactive

**Q.** What about the outcome [16] of the same compound?
**A.** inactive

**Q.** What about the outcome [3] of the same compound?
**A.** inactive
